The list is not random: actives were taken first. Their share in the collection is about 1.3%.
SRC2 inh: human SRC2 (NCOA2) inhibition | Q15596 | HEK293 GAL4-SRC2 luciferase reporter, luminescence | inhibition, % at 9 µM | 0.17% of 370,000 active | AID 651957;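 active = inhibition above the mean inhibition of all tested compounds plus 3 SD, set per campaign, cut at about 52% in these data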
NCOA1 inh: human NCOA1 inhibition. Q15788. HEK293 GAL4-SRC1 luciferase reporter, luminescence. inhibition, % at 3.6 µM. 0.12% of 360,000 active;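 active = inhibition above the campaign mean plus 3 SD, with each screening campaign given its own cutoff, cut at about 60% in these data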
LRH-1 inv ag: inverse agonists of human LRH-1 (NR5A2) | HEK293T StAR-luciferase reporter, LRH-1 transfected, 24 h | inhibition, % at 3.6 µM | 0.13% of 360,000 active;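 active = inhibition above the mean inhibition of all tested compounds plus 3 SD, cut at about 73% in these data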
SRC3 inh: inhibits human SRC3 coactivator | 0.17% of 360,000 active | HEK293 GAL4-SRC3 luciferase reporter, luminescence | inhibition, % at 3.6 µM;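 active = inhibition above a per-campaign cutoff, the mean of all compounds plus 3 SD, cut at about 60% in these data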;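 note: higher means less SRC3-driven luciferase light from the GAL4 reporter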
Gli-Sufu block: antagonists of Gli-Sufu signaling; Sufu-KO-LIGHT fibroblasts, Gli luciferase reporter luminescence; inhibition, % at 5 µM; 0.74% of 340,000 active; AID 588413;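 active = inhibition above about 55%, limit read from the data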
NR2F2 inh: NR2F2 (human) inhibition, primary screen | P24468 | AID 686940 | inhibition, % at 8.6 µM | 0.7% of 370,000 active | HEK293T NGFI-A luciferase reporter, luminescence;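 active = inhibition above a per-plate cutoff, mean inhibition of test wells between control levels plus 3 SD, cut at about 38% in these data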;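 note: cells cotransfected with COUP-TFII expression vector driving the NGFI-A reporter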
Target sequence (P24468 whole entry, looked up): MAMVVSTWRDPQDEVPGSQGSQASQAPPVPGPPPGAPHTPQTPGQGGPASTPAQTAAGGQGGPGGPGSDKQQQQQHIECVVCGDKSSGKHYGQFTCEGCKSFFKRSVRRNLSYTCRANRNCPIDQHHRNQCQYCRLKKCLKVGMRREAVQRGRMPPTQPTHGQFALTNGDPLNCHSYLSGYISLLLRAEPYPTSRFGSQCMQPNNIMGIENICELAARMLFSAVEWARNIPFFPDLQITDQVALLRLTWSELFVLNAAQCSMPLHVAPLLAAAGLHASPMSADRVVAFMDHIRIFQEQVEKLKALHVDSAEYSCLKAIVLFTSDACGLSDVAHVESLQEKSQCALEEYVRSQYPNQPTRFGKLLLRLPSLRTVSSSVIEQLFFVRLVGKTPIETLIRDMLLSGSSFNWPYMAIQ
Gli-Sufu confirm: Gli-SUFU antagonism confirmation, single concentration | shares compounds with Gli-Sufu block | Sufu-KO-LIGHT cells, Gli luciferase reporter, luminescence | inhibition, % at 5 µM | 40% of 2,500 active;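 active = mean inhibition at 5 µM reaching about 45%, limit read from the data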
SufuKO cytotox: counter-screen for Gli-SUFU antagonists: cytotoxicity; 32% of 2,500 active; AID 651994; cytotoxicity, % at 5 µM; shares compounds with Gli-Sufu block; Sufu-KO-LIGHT cells cytotoxicity, ATP luminescence;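 active = mean cytotoxicity at 5 µM above about 25%, limit read from the data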;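 note: cells exposed to compound overnight for roughly 16 to 18 hours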
Wnt3a counter: inhibits Wnt3a reporter, counter-screen for Gli-SUFU antagonists; AID 651995; Wnt-LIGHT cells, Wnt3a-driven luciferase reporter, luminescence; inhibition, % at 6.25 µM; 20% of 2,500 active; shares compounds with Gli-Sufu block;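 active = mean inhibition above about 25%, limit read from the data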
Large screens that a line does not name were inactive (follow-up assays come after a bar, where shown).

O=C(NCc1ccc(F)cc1)C(=O)NCC1OCCCN1S(=O)(=O)c1cccs1 (stereo unspecified)	Gli-Sufu block 99 | Gli-Sufu confirm inactive | SufuKO cytotox inactive | Wnt3a counter inactive
Cc1cc(/C=N/n2cnnc2)c(C)n1-c1ccc(OCc2ccc(F)cc2)cc1	Gli-Sufu block 74 | Gli-Sufu confirm 74 | SufuKO cytotox 28 | Wnt3a counter inactive
O=C(NC1CCCCN(Cc2ccc(Cl)cc2)C1=O)C1C2CC3CC(C2)CC1C3 (stereo unspecified)	none (no result: NCOA1 inh, LRH-1 inv ag, SRC3 inh, Gli-Sufu block)
CCN(CC)CCCNC(=O)CSc1nc2cccnc2n1C	none (no result: NCOA1 inh, LRH-1 inv ag, SRC3 inh, Gli-Sufu block)
O=C1NC(=O)C2(CCc3ccccc32)N1 (stereo unspecified)	none
CCCCNC(=S)N(C)/N=C/c1ccc2c(c1)OCO2	Gli-Sufu block 99 | Gli-Sufu confirm inactive | SufuKO cytotox inactive | Wnt3a counter inactive
CCOC(=O)CN1C(=O)/C(=C/c2ccccc2Br)Oc2ccccc21	Gli-Sufu block 57 | Gli-Sufu confirm inactive | SufuKO cytotox inactive | Wnt3a counter inactive
O=C(NC1CCCCN(Cc2cccc(Cl)c2)C1=O)c1cccc([N+](=O)[O-])c1 (stereo unspecified)	none (no result: NCOA1 inh, LRH-1 inv ag, SRC3 inh, Gli-Sufu block)
C=CC[C@@]1(c2ccccc2)Oc2ccccc2-c2nc3ccccc3nc21	none (no result: NCOA1 inh, LRH-1 inv ag, SRC3 inh, Gli-Sufu block)
CCOc1ccc(Br)cc1S(=O)(=O)Nc1cccc(S(=O)(=O)Nc2ccccc2C(=O)O)c1	Gli-Sufu block 55 | Gli-Sufu confirm inactive | SufuKO cytotox inactive | Wnt3a counter inactive
COc1ccc(-c2cnnc(N/N=C/c3ccc(OC)c(OC)c3)n2)cc1	none | Gli-Sufu confirm inactive | SufuKO cytotox inactive | Wnt3a counter inactive
CN(C)c1ncnc2[nH]ncc12	none
CN(CCCOC(=O)c1cc2ccccc2o1)C1CN(Cc2cn(Cc3ccccc3C(F)(F)F)nn2)S(=O)(=O)C1 (stereo unspecified)	none (no result: NCOA1 inh, LRH-1 inv ag, SRC3 inh, Gli-Sufu block)
Cc1sc2ncnc(NCc3ccccc3)c2c1C	none
CC(C)(C)c1ccc(-n2ncc3c2CCCC3NC(=O)c2ccncc2)cc1 (stereo unspecified)	none | Gli-Sufu confirm inactive | SufuKO cytotox inactive | Wnt3a counter inactive
CCCCNC(=O)NS(=O)(=O)c1ccc(NC(=O)CSc2nnc(-c3cccs3)n2-c2ccc(OC)cc2)cc1	none (no result: NCOA1 inh, LRH-1 inv ag, SRC3 inh, Gli-Sufu block)
COC(=O)C/C=C/[C@@H](C)[C@H](NC(=O)OCC(Cl)(Cl)Cl)c1ccc(-c2ccccc2)cc1	none (no result: NCOA1 inh, LRH-1 inv ag, SRC3 inh, Gli-Sufu block)
COc1cc(NC(=O)C2CCCN(S(=O)(=O)c3cccs3)C2)cc(OC)c1 (stereo unspecified)	none (no result: NCOA1 inh, LRH-1 inv ag, SRC3 inh, Gli-Sufu block)
C=CCN1[C@H](C)COc2cc(N3CCCC3)ccc2S1(=O)=O	none (no result: NCOA1 inh, LRH-1 inv ag, SRC3 inh, Gli-Sufu block)
COc1ccc(C(=O)NNC(=O)CSc2nnc3ccccn23)cc1OC	none
Cc1ccccc1-n1nc(C(=O)c2cccs2)cc(-c2nc3ccccc3[nH]2)c1=N	Gli-Sufu block 59 | Gli-Sufu confirm inactive | SufuKO cytotox inactive | Wnt3a counter inactive
COc1ccc(C)cc1NCc1cccc(OC)c1OC	none
COc1ccc(C(=O)N(C)C(C)c2nccs2)cc1OC1CCN(C(C)=O)CC1 (stereo unspecified)	none (no result: Gli-Sufu block)
O=C(c1ccc2c(c1)OCO2)N1CCC(Oc2cccnc2)CC1	none (no result: NCOA1 inh, LRH-1 inv ag, SRC3 inh, Gli-Sufu block)
C=CCN1C(=O)[C@@H](CC(=O)NCc2cccc3ccccc23)[C@]2(C(=O)OC)CCCCC=C12	none (no result: NCOA1 inh, LRH-1 inv ag, SRC3 inh, Gli-Sufu block)
Cc1ccc(C(C#N)c2ccc3c(C(F)(F)F)cc(C(F)(F)F)nc3n2)cc1 (stereo unspecified)	none | Gli-Sufu confirm 59 | SufuKO cytotox inactive | Wnt3a counter 52
COCCn1c(-c2ccccc2)csc1=Nc1cccnc1	none
CCn1c(=NC(=O)c2ccc(S(=O)(=O)N(C)C)cc2)sc2cccc(OC)c21	none
Cc1nc(N2CCCCC2C)c2nnn(Cc3ccccc3)c2n1 (stereo unspecified)	none (no result: NCOA1 inh, LRH-1 inv ag, SRC3 inh, Gli-Sufu block)
Cc1cc(C(C)(C)C)ccc1OCCn1ccnc1	Gli-Sufu block 55 | Gli-Sufu confirm inactive | SufuKO cytotox inactive | Wnt3a counter inactive
O=C(Nc1cccc(Cl)c1)c1ccc(F)c(S(=O)(=O)NCc2ccc3c(c2)OCO3)c1	Gli-Sufu block 89 | Gli-Sufu confirm inactive | SufuKO cytotox inactive | Wnt3a counter inactive
O=C(Nc1cccs1)Nc1c(F)c(F)c(F)c(F)c1F	Gli-Sufu block 67.1 | Gli-Sufu confirm 71.8 | SufuKO cytotox 27.4 | Wnt3a counter 38.6
N#Cc1ccc(OCC(=O)OCC(=O)Nc2sccc2C(N)=O)cc1	none | Gli-Sufu confirm inactive | SufuKO cytotox 30 | Wnt3a counter inactive
CCOC(=O)C1CCCN(C(=O)CCn2nc(-c3ccccc3)ccc2=O)C1 (stereo unspecified)	Gli-Sufu block 56 | Gli-Sufu confirm inactive | SufuKO cytotox inactive | Wnt3a counter inactive
O=C(NC(=S)Nc1ccccc1Cl)c1cnn2c(C(F)(F)F)cc(C(F)(F)F)nc12	Gli-Sufu block 56 | Gli-Sufu confirm inactive | SufuKO cytotox inactive | Wnt3a counter inactive
CC1CC(C)CN(C(=O)c2nn(C)c3c2CS(=O)(=O)c2ccccc2-3)C1 (stereo unspecified)	none | Gli-Sufu confirm inactive | SufuKO cytotox inactive | Wnt3a counter inactive
NS(=O)(=O)c1ccc(CCNCc2cc(Cl)ccc2OCc2ccccc2)cc1	Gli-Sufu block 56 | Gli-Sufu confirm inactive | SufuKO cytotox inactive | Wnt3a counter inactive
CCN(C[C@H]1[C@@H](c2ccc(C3=CCCC3)cc2)[C@H](CO)N1c1nc(C)c(C)s1)S(=O)(=O)c1ccccc1[N+](=O)[O-]	none (no result: NCOA1 inh, LRH-1 inv ag, SRC3 inh, Gli-Sufu block)
O=S(=O)(NCc1cccs1)c1ccc(Br)cc1	none
O=C(N/N=C/c1ccccc1Cl)c1[nH]c2ccc(Br)cc2c1-c1ccccc1	Gli-Sufu block 68 | Gli-Sufu confirm 58 | SufuKO cytotox 61 | Wnt3a counter inactive
Cn1cc(CNCc2cn[nH]c2-c2ccc(F)cc2)c(-c2ccc3c(c2)OCCO3)n1	none
Cn1c(=O)oc2cc(S(=O)(=O)Nc3ccccc3)ccc21	none
